Screens as filed in PubChem.
Most compounds without a hit are left out; they make up all but 1.4% or so of the library.
Rango-impB inh: Rango-importin beta binding inhibition | 0.031% of 340,000 active | Q14974 | Rango CFP/YFP FRET sensor + importin beta, 45 min | Potency, µM (titrated, usually from 92.2 µM), without a hit: at the highest dose inhibition of complex formation;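 also: potency is read from the fitted curve at half-maximal effect; 0% = DMSO wells and 100% = buffer wells lacking importin beta; nearly all actives have a fitted effect of over 15% in size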
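FRET biosensor (snurportin 1 IBB flanked by EYFP and cerulean), 50 nM, with compound 5 min, then 0.125 microM importin beta in PBS, 1 mM DTT, 0.02% Tween-20, 0.1% BSA. CFP/YFP ratio read after 45 min at room temperature; pre-read flags interference.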
MmCpn inh: blocks the Methanococcus maripaludis chaperonin Mm-Cpn. purified Mm-Cpn ATPase, ADP Transcreener TR-FRET. Potency, µM (highest dose often 76.9 µM), without a hit: top-dose activity, negative = inhibition, usual class: inhibitors. 0.031% of 330,000 active. AID 504842; active = well fitted inhibition curve with a large enough effect; also: potency is read from the fitted curve at half-maximal effect; % is scaled to controls: 0 for no effect and ±100 for the full control effect; nearly all actives have a fitted effect of over 80% in size
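Reaction buffer contained 30 mM Tris pH 7.4, 100 mM KCl, 5 mM MgCl2 and 1 mM DTT. Mm-CPN (25 nM final) hydrolysed 10 uM ATP over 30 min at 37°C; ADP was read by HTRF.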
hERG WT inh: KCNH2 (human, wildtype) channel inhibition | AID 720551 | U2OS, BacMam KCNH2, thallium flux FluxOr; hits give low values | 0.37% of 340,000 active | activity change, % at 1.84 µM;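 active = maximum activity change below -70%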; also: % is scaled to controls: 0 for no effect and ±100 for the full control effect
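U2OS cells were transduced with wild-type KCNH2 virus (2.03 x 10^8 / mL) for 4 h at room temperature, then cultured overnight at 37 C. Thallium flux was read with FluxOr dye. Rate constants were normalized to DMSO controls.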
KCNH2 3.1 block: blocks the human KCNH2 3.1 channel isoform; U2OS KCNH2 3.1, thallium flux FluxOr; hits give low values; activity change, % (tested at about 1.8 µM); 0.95% of 340,000 active; AID 720553;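 active = maximum activity change below -70%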;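 also: thallium influx rate constant from kinetic fluorescence after stimulation buffer; % is scaled to controls: 0 for no effect and ±100 for the full control effect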
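Thallium flux read-out: FluxOr dye with Red40 quencher in HBSS/HEPES, 45 min at RT. Rate constants from kinetic reads were normalized to positive and negative DMSO controls. Cells: U2OS virally expressing the 3.1 isoform.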
Rango dissoc inh: prevents RanGTP from dissociating the Rango-importin beta complex. O95149+P62826. Biochemical FRET Rango-importin beta, RanGTP-induced dissociation. Potency, µM (titrated, usually from 46.1 µM), for inactives: top-dose activity change, negative = inhibition. 0.071% of 340,000 active; also: potency is read from the fitted curve at half-maximal effect; % of control where 0% means no effect; nearly all actives have a fitted effect of over 45% in size
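Compounds preincubate 5 min with complex of recombinant Rango and importin beta in PBS with 1 mM DTT. Ran (0.6 uM) loaded with 2 mM GTP plus 0.2 uM RCC1 starts dissociation; FRET is recorded 45 min later.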
CCT modulator: cytosolic chaperonin activity modulation; 0.3% of 360,000 active; activity change, % (no concentration beside the values), hits read low; purified chaperonin ATPase assay, HTRF ADP detection, 30 min; in the data active = activity change below about -30%; also: % is scaled to controls: 0 for no effect and ±100 for the full control effect
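ATPase activity: ADP formed was measured by HTRF Transcreener (665/615 nm ratio) after 30 min at 37 deg C with 10 uM ATP. Compounds screened at one 76 uM concentration against 40 or 20 nM TRiC in Tris pH 7.4/KCl/MgCl2/DTT buffer.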
* hit, by the source's call; [ ] = dose if it differs, or a comment. Unless noted, calls follow the shape of the full dose curve.

Results for COc1ccc(C)cc1NC(=O)Nc1ccccc1 ?
Rango-impB inh: -1%; MmCpn inh: 1%; hERG WT inh: -137*; KCNH2 3.1 block: -135*; Rango dissoc inh: 6%; CCT modulator: -3

Results for CCOC(=O)c1ccc(NC(=S)N(CCCN2CCCCCC2)Cc2ccco2)cc1 ?
Rango-impB inh: -2%; MmCpn inh: -1%; hERG WT inh: 37; KCNH2 3.1 block: -22; Rango dissoc inh: -9%; CCT modulator: -1

Results for CC(C)c1nnc(NC(=O)CCC(=O)NC2CC2)s1 ?
Rango-impB inh: -1%; MmCpn inh: 0%; hERG WT inh: -10; KCNH2 3.1 block: 13; Rango dissoc inh: -3%; CCT modulator: -4

Results for COc1cccc(NC(=O)CN(C)C(=O)C23CC4CC(CC(Cl)(C4)C2)C3)c1 ?
Rango-impB inh: 1%; MmCpn inh: -7%; hERG WT inh: -18; KCNH2 3.1 block: -32; Rango dissoc inh: 6%; CCT modulator: 2

How did Cc1ccc(S(=O)(=O)N2CCOCC2)cc1C(=O)NCCCn1ccnc1 do in these assays?
Rango-impB inh: inconclusive; MmCpn inh: 1%; hERG WT inh: -90*; KCNH2 3.1 block: -11; Rango dissoc inh: -8%; CCT modulator: 2

How did COC(=O)[C@@]1(Cc2ccccc2)[C@H]2C(=O)N(C)C(=O)[C@H]2[C@H]2CN=C(SCc3ccc(Cl)cc3)N21 do in these assays?
Rango-impB inh: -2%; MmCpn inh: 0%; hERG WT inh: -8; KCNH2 3.1 block: inconclusive; Rango dissoc inh: -1%; CCT modulator: -1

Results for Cc1c(Cl)cccc1Nc1nc(N)nc(CN2CCc3ccccc3C2)n1 ?
Rango-impB inh: -2%; MmCpn inh: 0%; hERG WT inh: 33; KCNH2 3.1 block: -22; Rango dissoc inh: 13%; CCT modulator: -1

What do the screens show for `CCOC(=O)c1cn(Cc2cccc(Cl)c2)c2cc(C)nn2c1=O`?
Rango-impB inh: 2%; MmCpn inh: -4%; hERG WT inh: -4; KCNH2 3.1 block: -9; Rango dissoc inh: -8%; CCT modulator: -4

What do the screens show for `O=C(NCCN1CCC(n2c(=O)[nH]c3ccccc32)CC1)c1cccnc1Cl`?
CCT modulator: -2

What do the screens show for `Cc1ccc[n+](CC(=O)Nc2ccc(N(C)C)cc2)c1`?
Rango-impB inh: -2%; MmCpn inh: 1%; hERG WT inh: -8; KCNH2 3.1 block: -31; Rango dissoc inh: -15%; CCT modulator: -2

Results for CCCCn1c(SCC(=O)N2CCCc3ccccc32)nc2c1c(=O)n(C)c(=O)n2C ?
Rango-impB inh: 6%; MmCpn inh: 1%; hERG WT inh: -17; KCNH2 3.1 block: 26; Rango dissoc inh: 2%; CCT modulator: -4

Results for COc1ccc(NC(=O)Nc2cc(C)ccc2OC)cc1 ?
Rango-impB inh: -3%; MmCpn inh: -3%; hERG WT inh: 0; KCNH2 3.1 block: -7; Rango dissoc inh: 3%; CCT modulator: 1

Results for CCOC(=O)c1c(N)sc(C(=O)N2CCOCC2)c1C ?
Rango-impB inh: -3%; MmCpn inh: -2%; hERG WT inh: 8; KCNH2 3.1 block: -12; Rango dissoc inh: -4%; CCT modulator: -4

What do the screens show for `COc1ccccc1N1CCN(/N=C/c2cccc(Cl)c2)CC1`?
Rango-impB inh: 2%; MmCpn inh: 1%; hERG WT inh: -11; KCNH2 3.1 block: -1; Rango dissoc inh: 36%; CCT modulator: 0

Results for Clc1cc2nc[nH]c2cc1Cl ?
Rango-impB inh: 0%; MmCpn inh: 1%; hERG WT inh: -5; KCNH2 3.1 block: -25; Rango dissoc inh: 5%; CCT modulator: 2

How did Cc1cccc(Nc2nnc(SCC(=O)c3ccc(Br)s3)s2)c1C do in these assays?
Rango-impB inh: 0%; MmCpn inh: 40µM*; hERG WT inh: 0; KCNH2 3.1 block: -4; Rango dissoc inh: 1%; CCT modulator: 2

Results for CCCCN(C(=O)c1ccc(Cl)c(S(=O)(=O)N2CCOCC2)c1)c1c(N)n(CCC)c(=O)[nH]c1=O ?
Rango-impB inh: 5%; MmCpn inh: 1%; hERG WT inh: -28; KCNH2 3.1 block: 14; Rango dissoc inh: 13%; CCT modulator: -2

Results for Cc1cc2c(c(=O)o1)C1O[C@](c3ccsc3)(Cc3ccccc31)O2 ?
MmCpn inh: 1%[15.4 µM]

What do the screens show for `O=C(O)/C=C/c1ccc2c(-c3ccccc3)onc2c1`?
Rango-impB inh: inconclusive; MmCpn inh: 1%; hERG WT inh: -126*; KCNH2 3.1 block: -12; Rango dissoc inh: -29%; CCT modulator: -3

What do the screens show for `Cc1ccc(C)c(SCC(=O)NC(=O)Nc2ccc3c(c2)OCCO3)c1`?
Rango-impB inh: 0%; MmCpn inh: 1%; hERG WT inh: -79*; KCNH2 3.1 block: 5; Rango dissoc inh: -1%; CCT modulator: -2

What do the screens show for `O=C(COC(=O)c1cc(=O)c2ccccc2o1)Nc1ccc2ccccc2c1`?
Rango-impB inh: 3%; MmCpn inh: 2%; hERG WT inh: -7; KCNH2 3.1 block: -7; Rango dissoc inh: 9%; CCT modulator: -2

How did Cc1cccc(N(CC(=O)N2CCN(c3ccccc3F)CC2)S(C)(=O)=O)c1 do in these assays?
Rango-impB inh: -2%; MmCpn inh: 0%; hERG WT inh: -2; KCNH2 3.1 block: -85*; Rango dissoc inh: -2%; CCT modulator: 0

Results for CCCn1c(N)c(N(CCOC)C(=O)COC(=O)c2ccccc2NCCO)c(=O)[nH]c1=O ?
Rango-impB inh: -2%; MmCpn inh: -4%; hERG WT inh: -6; KCNH2 3.1 block: -192*; Rango dissoc inh: 5%; CCT modulator: -1

Results for O=C(c1cccnc1)N1CCN(c2ccc([N+](=O)[O-])cc2Cl)CC1 ?
Rango-impB inh: -1%; MmCpn inh: -1%; hERG WT inh: 9; KCNH2 3.1 block: -120*; Rango dissoc inh: 0%; CCT modulator: 0
